This note sets out measurements from PubChem BioAssay (EPA / NIEHS).

Several values for one entry are separate records, joined by “and”; a condition that tells them apart may be missing. Equal values may be shown once. More than one record can exist for a structure, and the calls need not agree. Activity calls are given as the source filed them. The calls were made as follows: active = hit-call score of the fitted dose curve at least 0.9, where 1 is the maximum; inactive = score below 0.9.

Experiment [1] in a line: ATG_CRE_CIS: Attagene CIS-FACTORIAL HepG2 Assay for human cAMP Responsive Element (CRE) binding protein 3 (AID 2282926). To be noted: HepG2 CRE cis-reporter, Attagene multiplexed mRNA; actives raise or lower the signal. The procedure, abridged:
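Liver-derived HepG2, transfected with a CRE-containing reporter panel, exposed 24 h; transcript levels sized and quantified by capillary electrophoresis of labelled amplicons; signal changes either way referenced to vehicle.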

The target of experiment [2] is CCAAT/enhancer-binding protein beta (Homo sapiens) (UniProt P17676). Description: ATG_C_EBP_CIS: Attagene CIS-FACTORIAL HepG2 Assay for human CCAAT/Enhancer Binding Protein (C/EBP) beta (AID 2282927). As to conditions: HepG2 Attagene cis-factorial transcription factor reporter; actives raise or lower the signal. The procedure, abridged:
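Chemical-treated HepG2 cells (24 h) bearing cis-regulated reporter constructs were processed for total RNA, then reverse transcription, PCR amplification, fluorescent primer extension and fragment analysis; gain- and loss-of-signal were fitted against DMSO.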

Experiment [3] is described as follows: ATG_CMV_CIS: Attagene CIS-FACTORIAL HepG2 Assay for human CMV (Internal Marker) (AID 2282928).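 Also: endpoint acts as a background internal control marker rather than a target.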 As to conditions: HepG2 CMV promoter reporter, transcription factor profiling; actives raise or lower the signal. The procedure, abridged: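 Bidirectional fits against DMSO are applied to reporter mRNA, read by RT-PCR with capillary electrophoresis, from HepG2 cells exposed 24 h. The endpoint serves as an internal CMV background marker within the cis-factorial reporter panel.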

The nature of experiment [4]: ATG_DR4_LXR_CIS: Attagene CIS-FACTORIAL HepG2 Assay for human Liver X Receptor (LXR), DR4 submotif (AID 2282929). To be noted: HepG2 Attagene DR4 cis-reporter, mRNA transcription; actives raise or lower the signal. Summed up:
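After transient transfection with multiplexed cis-promoter reporter units, HepG2 cells received test chemicals for 24 h. Reporter mRNA induction, detected by fluorescence after RT-PCR and capillary electrophoresis, was scored relative to DMSO.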

For experiment [5], the target named is Aryl hydrocarbon receptor (Homo sapiens) (UniProt P35869). The experiment is described as follows: ATG_Ahr_CIS: Attagene CIS-FACTORIAL HepG2 Assay for human Aryl Hydrocarbon Receptor (Ahr) (AID 2282930). To be noted: HepG2 AhR cis-factorial reporter transcription; actives raise or lower the signal. Summed up:
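Following 24 h of chemical dosing, transfected HepG2 liver cells with cis-driven reporter units were lysed for RNA; reporter mRNA was quantified via RT-PCR and capillary electrophoresis, and responses fitted bidirectionally from DMSO.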

Experiment [6] can be described thus: ATG_AP_1_CIS: Attagene CIS-FACTORIAL HepG2 Assay for human Activator Protein 1 (AP-1) (AID 2282931). To be noted: HepG2 Attagene cis-factorial AP-1 reporter mRNA; actives raise or lower the signal. The procedure, abridged: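 After 24 h incubation with test chemical, RNA from transfected HepG2 cells was reverse-transcribed, amplified, fluorescently labelled and digested before capillary electrophoresis. Reporters were driven by cis-regulatory promoters; activity fitted bidirectionally versus DMSO.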

Experiment [7] is described as follows: ATG_AP_2_CIS: Attagene CIS-FACTORIAL HepG2 Assay for human Activator Protein 2 (AP-2) (AID 2282932). To be noted: HepG2 AP-2 cis-reporter, Attagene transcription factor profiling; actives raise or lower the signal. The procedure, abridged: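 Cells (HepG2) transfected with promoter-driven reporter constructs, treated 24 h. Total RNA reverse-transcribed, reporter cDNA PCR-amplified, FAM-labelled by primer extension, digested, resolved by capillary electrophoresis. Activity fitted both directions versus DMSO.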

Experiment [8] can be described thus: ATG_BRE_CIS: Attagene CIS-FACTORIAL HepG2 Assay for human Bone Morphogenetic Protein (BMP) Response Element (BRE) (AID 2282933). To be noted: HepG2 BMP response element reporter, Attagene transcription factor profiling; actives raise or lower the signal. Summed up: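 Multiplexed cis-reporter assay, HepG2, 24 h exposure. mRNA from reporter units quantified via RT-PCR/CE; DMSO baseline; bidirectional curve fit.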

Experiment [9] deals with Transcription factor E2F1 (Homo sapiens) (UniProt Q01094). The experiment is described as follows: ATG_E2F_CIS: Attagene CIS-FACTORIAL HepG2 Assay for human E2F Transcription Factor 1 (AID 2282935). To be noted: HepG2 Attagene cis-reporter, E2F reporter RNA transcripts; actives raise or lower the signal. Summed up:
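First, HepG2 cells were transfected with reporter transcription units. Next, they were dosed for 24 h. Then RNA was isolated, converted to cDNA, PCR-amplified, FAM-labeled, HpaI-digested and analyzed by capillary electrophoresis.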

The nature of experiment [10]: ATG_E_Box_CIS: Attagene CIS-FACTORIAL HepG2 Assay for human Enhancer Box (E-box) (AID 2282936). To be noted: HepG2 E-box cis-reporter transcription, actives raise or lower the signal. The procedure, abridged: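 Endogenous transcription factor activity was sensed in human HepG2 liver cells through transfected cis-promoter reporter units. After 24 h of dosing, total RNA was reverse-transcribed and reporter cDNA resolved by capillary electrophoresis.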

CCAAT/enhancer-binding protein beta (Homo sapiens), sequence (P17676 whole entry, looked up, the tested form may be a part): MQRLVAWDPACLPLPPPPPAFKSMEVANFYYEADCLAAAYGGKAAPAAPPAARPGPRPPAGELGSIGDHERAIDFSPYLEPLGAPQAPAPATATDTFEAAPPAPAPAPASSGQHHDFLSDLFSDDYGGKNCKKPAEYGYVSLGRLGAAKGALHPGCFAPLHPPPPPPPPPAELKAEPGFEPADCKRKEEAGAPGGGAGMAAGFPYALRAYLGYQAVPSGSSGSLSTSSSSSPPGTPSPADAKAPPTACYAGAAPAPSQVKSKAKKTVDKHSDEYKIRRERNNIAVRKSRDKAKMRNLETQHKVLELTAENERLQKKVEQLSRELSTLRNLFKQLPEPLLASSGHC
Aryl hydrocarbon receptor (Homo sapiens), sequence (P35869 whole entry, looked up): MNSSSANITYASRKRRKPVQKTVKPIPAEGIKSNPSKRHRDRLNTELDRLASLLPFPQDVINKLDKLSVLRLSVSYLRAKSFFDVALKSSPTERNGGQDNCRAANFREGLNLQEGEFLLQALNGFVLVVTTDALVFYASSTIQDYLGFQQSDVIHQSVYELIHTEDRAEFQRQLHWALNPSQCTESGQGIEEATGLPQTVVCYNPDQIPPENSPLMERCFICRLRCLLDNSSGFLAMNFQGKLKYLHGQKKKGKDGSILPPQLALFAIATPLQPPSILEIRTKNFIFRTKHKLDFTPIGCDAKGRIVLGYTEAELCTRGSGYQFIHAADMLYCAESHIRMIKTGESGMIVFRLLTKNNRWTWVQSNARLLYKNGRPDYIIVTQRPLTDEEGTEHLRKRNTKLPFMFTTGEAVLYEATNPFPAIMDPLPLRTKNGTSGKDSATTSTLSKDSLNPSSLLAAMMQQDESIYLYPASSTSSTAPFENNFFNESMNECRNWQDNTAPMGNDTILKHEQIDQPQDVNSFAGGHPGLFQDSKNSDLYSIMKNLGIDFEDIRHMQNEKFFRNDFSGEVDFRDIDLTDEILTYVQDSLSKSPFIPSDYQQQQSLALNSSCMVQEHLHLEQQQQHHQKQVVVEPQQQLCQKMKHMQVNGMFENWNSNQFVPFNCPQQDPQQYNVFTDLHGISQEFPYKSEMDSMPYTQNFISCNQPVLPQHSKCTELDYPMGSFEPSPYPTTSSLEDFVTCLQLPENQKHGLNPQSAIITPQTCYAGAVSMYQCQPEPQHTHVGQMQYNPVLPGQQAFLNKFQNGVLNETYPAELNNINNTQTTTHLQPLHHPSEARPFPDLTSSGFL
Transcription factor E2F1 (Homo sapiens), sequence (Q01094 whole entry, looked up): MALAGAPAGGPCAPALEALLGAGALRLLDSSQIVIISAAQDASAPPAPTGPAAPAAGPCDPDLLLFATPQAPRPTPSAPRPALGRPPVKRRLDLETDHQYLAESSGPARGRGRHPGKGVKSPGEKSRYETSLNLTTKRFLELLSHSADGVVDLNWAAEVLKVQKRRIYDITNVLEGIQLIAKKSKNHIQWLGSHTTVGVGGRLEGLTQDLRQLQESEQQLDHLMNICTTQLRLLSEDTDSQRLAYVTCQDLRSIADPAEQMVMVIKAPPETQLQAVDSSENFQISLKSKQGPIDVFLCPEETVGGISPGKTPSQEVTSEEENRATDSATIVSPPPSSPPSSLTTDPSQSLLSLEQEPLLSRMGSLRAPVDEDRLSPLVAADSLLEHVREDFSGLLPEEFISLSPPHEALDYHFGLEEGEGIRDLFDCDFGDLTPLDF

In general, AC50 refers to the midpoint of the concentration-response curve, whichever way the signal moves. Consider `C=CCCCCCCCCCCCC`, for which the molecule was classed as inactive in experiment [1], in experiment [2], in experiment [5], in experiment [6], in experiment [7] and in experiment [8]. Also, the molecule was called inactive in [9]. In addition, the AC50 is 100 µM (active) in [3] and 177 µM (active) in experiment [4].
Take `CCCCC(CC)COP(=O)(OCC(CC)CCCC)OCC(CC)CCCC` (stereo not given): the molecule was called inactive in [1], in experiment [2], in experiment [3], in experiment [4], in experiment [6] and in [7]. Also, the result in experiment [8], in experiment [9] and in experiment [10] was inactive. The AC50 in [5] is 68.9 µM (active).
In the case of `CCCCCCC(C=O)=Cc1ccccc1`, the outcome in [1], in experiment [2], in experiment [3], in [4], in [6] and in [8] was inactive. Moreover, the result in experiment [9] was inactive. Also, the AC50 was 74.3 µM (active) in experiment [3]; 37.4 µM (active) and 60 µM (active) in [5]; 60 µM (active) in experiment [6]; 44.9 µM (active) in [8].
Regarding `O=C(Oc1ccccc1)c1cccc(C(=O)Oc2ccccc2)c1`, the molecule was called inactive in experiment [1], in experiment [2], in experiment [3], in experiment [4], in [5] and in experiment [6]. Besides, the molecule was classed as inactive in experiment [7], in experiment [8] and in [9].
Regarding `CCCC(=O)O`, the AC50 in [1] was 0.0135 µM (active); in [3], 44.4 µM (active). The outcome in experiment [2], in experiment [4], in experiment [5], in experiment [6], in experiment [7] and in experiment [8] was inactive. Moreover, the call in experiment [9] was inactive.
Take `COC(=O)[C@H]1[C@H]2C[C@@H]3c4[nH]c5cc(OC)ccc5c4CCN3C[C@H]2C[C@@H](OC(=O)c2cc(OC)c(OC)c(OC)c2)[C@@H]1OC`: the AC50 was 21.9 µM (active) in [1], 22.8 µM (active) in [4], 12.5 µM (active) in [5] and 25.5 µM (active) in experiment [6]. In addition, the result in [2], in experiment [3], in experiment [7], in [8] and in experiment [9] was inactive.
With `CCC(C)N(C)C(=O)c1cc2ccccc2c(-c2ccccc2Cl)n1` (stereo not given), the result in [1], in experiment [2], in [5], in experiment [7], in [9] and in [10] was inactive. Further, the AC50 in experiment [3] is 46 µM (active); in experiment [4] it was 31.8 µM (active); in experiment [6], 84.8 µM (active); in experiment [8], 97.4 µM (active).
Turning to `CN(C)C(=O)NC1(c2ccccc2)CCN(CCC[C@]2(c3ccc(Cl)c(Cl)c3)CCCN(C(=O)c3ccccc3)C2)CC1`, the AC50 in experiment [1] is 4.22 µM (active); in experiment [2], 5.22 µM (active); in experiment [4], 4.53 µM (active); in [6], 2.75 µM (active). In addition, the outcome in [3], in experiment [5], in [7], in [8] and in experiment [9] was inactive.
For the molecule `CC(N)=O`, the molecule was classed as inactive in [1], in experiment [2], in experiment [3], in experiment [4], in experiment [5] and in [6]. The molecule was classed as inactive in experiment [7], in experiment [8] and in experiment [9]. The AC50 in experiment [5] is 29 µM (active).
With `CCCCC(CC)CO` (stereo not given), the result in experiment [1], in experiment [2], in experiment [3], in experiment [4], in [5] and in experiment [6] was inactive. For the same molecule, the molecule was classed as inactive in experiment [7], in experiment [8] and in [9].
On to `CCCCOC(=O)CCCCC(=O)OCCCC`, for which the outcome in experiment [1], in [2], in experiment [4], in experiment [5], in experiment [6] and in [7] was inactive. Besides, the molecule was classed as inactive in experiment [8] and in experiment [9]. Moreover, in experiment [3], the AC50 is 154 µM (active).
For the molecule `CN(C)CCCN(C)CCCN(C)C`, the call in [1], in experiment [2], in experiment [3], in experiment [5], in experiment [6] and in experiment [7] was inactive. Moreover, the outcome in experiment [8] and in [9] was inactive. The AC50 in experiment [4] was 24.5 µM (active).
Take `CCc1nc(N)nc(N)c1-c1ccc(Cl)cc1`: the AC50 in experiment [1] is 100 µM (active); in experiment [2] it was 15 µM (active); in experiment [3] it was 2.18 µM (active); in experiment [6], 2.53 µM (active). In addition, the outcome in experiment [4], in experiment [5], in experiment [7], in [8], in experiment [9] and in experiment [10] was inactive.
For `CCN(CC)CCOc1ccc(C(=C(Cl)c2ccccc2)c2ccccc2)cc1`, the concentration at half-maximal activity (AC50) was 12.8 µM (active) in experiment [1]; 17.4 µM (active) in experiment [2]; 7.17 µM (active) in [3]; 3.89 µM (active) and 3.11 µM (active) in experiment [4]; 9.35 µM (active) in experiment [5]. In addition, the molecule was classed as inactive in experiment [1], in [2], in experiment [3], in [4], in experiment [5] and in experiment [6]. Further, the result in experiment [8] and in [9] was inactive.
With `CC(C)COC(=O)CCCCC(=O)OCC(C)C`, the outcome in [1], in experiment [2], in experiment [3], in experiment [4], in experiment [5] and in experiment [6] was inactive. For the same molecule, the outcome in [7], in experiment [8], in [9] and in experiment [10] was inactive.
Consider `CCCCCCCCCCCCCCOS(=O)(=O)O`, for which the molecule was called inactive in [1], in experiment [2], in experiment [3], in experiment [4], in experiment [5] and in experiment [6]. Besides, the outcome in experiment [7], in experiment [8] and in experiment [9] was inactive.
With `c1ccc2occc2c1`, the molecule was classed as inactive in experiment [1], in [2], in [3], in [4], in experiment [6] and in experiment [7]. In addition, the molecule was called inactive in [8] and in experiment [9]. The AC50 in experiment [5] was 21.7 µM (active).
For the molecule `N[C@@H](Cc1c[nH]c2ccccc12)C(=O)O`, the result in experiment [1], in [2], in [3], in [4], in [6] and in experiment [7] was inactive. In addition, the molecule was called inactive in experiment [8], in experiment [9] and in [10]. Also, in experiment [5], the AC50 was 24 µM (active).
For `CC(=O)O[C@]1(C(C)=O)CC[C@H]2[C@@H]3C=C(Cl)C4=CC(=O)[C@@H]5C[C@@H]5[C@]4(C)[C@H]3CC[C@@]21C`, the outcome in experiment [1], in experiment [2], in experiment [3], in experiment [4], in experiment [5] and in experiment [6] was inactive. In addition, the result in [7], in experiment [8] and in experiment [9] was inactive. Also, the AC50 in experiment [3] was 100 µM (active) and 73.3 µM (active) and 33.4 µM (active); in experiment [4] it was 51.7 µM (active) [middle of 4 runs]; in [5], 150 µM (active) and 158 µM (active); in [6] it was 71.5 µM (active) [middle of 4 runs]; in experiment [7], 173 µM (active) and 60.4 µM (active); in experiment [8], 30.1 µM (active) and 43.7 µM (active) and 33.4 µM (active). The AC50 in experiment [9] is 145 µM (active).
